Assays:
Assay in all cases: PBM binding z-score (relative to random genomic background probes); higher = stronger binding; sequences stand for … in GC…GCGATTGACAGCGTAGAATGAAGG
[1] = test system: FXR:RXRa (NR concentration 270 nM, RXRa partner concentration 90 nM)
Outline: (§1)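 The probes on custom Agilent 4×180K protein-binding microarrays were double-stranded, with 34-nt variable regions bearing direct-repeat seeds, single-nucleotide variants, half-site ablations and random human genomic background sequences. Incubation lasted 1 h with ligand-free nuclear receptor dimers in PBS pH 7.4, 2% milk, 0.02% Triton X-100, 1 mM DTT, 0.2 mg/mL BSA and 0.4 mg/ml salmon testes DNA. Antibodies against each partner (one per run) detected bound dimers, and fluorescence scans were regression-normalized. Binding z-scores take the random background probes as reference.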

[2] = test system: LXRa:RXRa (NR concentration 270 nM, RXRa partner concentration 90 nM)
Outline: as §1

[3] = test system: LXRa homodimer (NR concentration 270 nM)
Outline: as §1

[4] = test system: LXRb:RXRa (NR concentration 270 nM, RXRa partner concentration 90 nM)
Outline: as §1

[5] = test system: LXRb homodimer (NR concentration 270 nM)
Outline: as §1

[6] = test system: PPARa:RXRa (NR concentration 270 nM, RXRa partner concentration 90 nM)
Outline: as §1

[7] = test system: PPARg:RXRa (NR concentration 180 nM, RXRa partner concentration 90 nM)
Outline: as §1

[8] = test system: PPARg:RXRa 270nM:90nM, anti-RXR (NR concentration 270 nM, RXRa partner concentration 90 nM)
Outline: as §1

[9] = test system: PPARg:RXRa 30nM:10nM, anti-RXR (NR concentration 30 nM, RXRa partner concentration 10 nM)
Outline: as §1

[10] = test system: PPARg:RXRa 90nM:30nM, anti-RXR (NR concentration 90 nM, RXRa partner concentration 30 nM)
Outline: as §1

Sequence	PBM binding z-score [1]	PBM binding z-score [2]	PBM binding z-score [3]	PBM binding z-score [4]	PBM binding z-score [5]	PBM binding z-score [6]	PBM binding z-score [7]	PBM binding z-score [8]	PBM binding z-score [9]	PBM binding z-score [10]
CAAACTATGTCAAGGTCAAAGTCGGTTTGTGCCA	4.77	4.95	4.54	4.26	1.75	4.65	4.09	4.7	2.24	3.82
CAGCCTAGGTCAGGGCCATTATAGGAGGAACGTT	1.65	1.08	-0.000598	0.902	-0.851	2.17	1.2	1.24	-0.158	0.533
CCGACTGGGGCAGGAAGGTTACCATACCATCCGG	-0.0935	-0.228	-0.392	-0.202	-0.995	0.76	0.782	0.189	-0.465	-0.0165
CGAACTAGGTCATCCAGGACAGTGACTACATTGA	4.72	2.67	0.428	1.91	-0.136	4.84	7.74	6.43	3.94	6.21
TAGCCTAGGTCATGCGGGCCAGAATAGTGTCGGC	4.39	3.19	0.255	1.79	-0.467	3.93	2.58	2.53	0.103	1.54
TCTAGCAGGCGAGAGGGTCACTCAAGAGGTACGG	0.647	0.656	-0.616	1.05	-1.27	2.03	0.765	1.64	1.43	1.6
CCTTACGGGTCACGAGGATATAGCACGACGAGCG	6.44	4.11	0.0313	3.62	-0.175	5.81	6.65	6.23	2.94	4.99
ATCTAAAGGTCGAGGTGAGTATAGAGAAAGGGAA	4.67	4.45	0.751	3.06	1.17	4.61	3.83	4.02	1.72	3.16
CGAACTAGGTCATCCAGGAAAGTGAATACATTGA	4.43	2.64	0.469	2.15	0.453	5.01	7.91	6.29	4.25	5.91
CCTAGCAGGCCAGGGTCACACAAGCATTTCGCTT	2.57	2.38	-0.252	2.77	-0.795	4	2.01	2.57	0.18	1.59
TCAGACAGGTGACGGTAACTCAGGTACGCAGTCG	-0.0449	0.58	-0.354	0.0924	-0.599	0.857	0.69	1.72	3.16	2.51
ACTATTACTTGAGACGAGGGCAACCGATAGGTTG	0.529	0.528	0.422	0.481	1.02	0.44	0.912	0.46	0.448	0.266
ATCTCTAGGTAAAGTTAAGTGAAAGATCGATAGA	0.787	0.68	0.216	0.185	0.709	0.332	0.903	1.19	0.64	1.04
CCTAATTGGTCAGGAGGTCACACACCGGATATGA	3.74	3.59	2.27	3.64	1.07	4.42	3.88	4.51	2.08	4.16
CCTATTAGTTGACCATAAGGGCAACCTAAGCTCG	1.15	0.43	0.487	0.701	0.685	0.846	0.521	0.842	0.125	0.491
CATGCTAGGTCATGGTCAGCTAATCTACAGTATG	3.66	3.18	0.549	1.79	-0.0133	3.24	2.36	2.83	1	2.3
TAGCCGAGGTCAGATCGGGCCAGTATACGCTATA	5.46	4.26	0.00263	3.74	0.611	4.8	3.14	3.56	1.05	2.17
ACAGACAGGTGAGTGAAGGTAGCTCAGCTGGACG	-0.0191	-0.179	-0.74	-0.796	-0.607	-0.372	0.284	0.0552	-0.201	-0.0871
CCGAGTAGGTTATGGGGGATTCAGGCAACGGTGA	1.01	1.49	0.84	3.36	6.87	2.55	2.34	4.36	1.98	3.77
TCATATAGGTAAACAGGTGAACGTCCGTAAGTTA	1.03	1.3	0.422	1.09	-0.0806	2.56	2.7	3.48	4.2	3.9
